Test results as given in PubChem BioAssay AID493194 (Broad Institute, 2011).
Results with a measured potency or affinity are listed apart. Records with an inconclusive call do not appear. Activity calls are given as the source filed them.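 How the source made its calls: active means a valid curve of falling signal whose half-effect concentration is at most ten times the top tested dose; inconclusive means flat curve at 30 to 70% inhibition, or poor fit; inactive means signal rise, flat within 30%, or potency beyond limit.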

These molecules were tested against Scavenger receptor class B member 1 (Mus musculus) (UniProt Q61009) (assay: mouse SR-BI DiI-HDL uptake blockers – ldlA[mSR-BI] cells, fluorescence, cherry pick, dose response (AID 493194;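 further: CHO cells lacking LDL receptor and overexpressing mouse SR-BI; cellular uptake of fluorescently labeled HDL measured as cell fluorescence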)). Conditions: CHO ldlA[mSR-BI] DiI-HDL uptake fluorescence, 3 h; series mostly up to 35 µM.
Scavenger receptor class B member 1 (Mus musculus), sequence (Q61009 whole entry, looked up): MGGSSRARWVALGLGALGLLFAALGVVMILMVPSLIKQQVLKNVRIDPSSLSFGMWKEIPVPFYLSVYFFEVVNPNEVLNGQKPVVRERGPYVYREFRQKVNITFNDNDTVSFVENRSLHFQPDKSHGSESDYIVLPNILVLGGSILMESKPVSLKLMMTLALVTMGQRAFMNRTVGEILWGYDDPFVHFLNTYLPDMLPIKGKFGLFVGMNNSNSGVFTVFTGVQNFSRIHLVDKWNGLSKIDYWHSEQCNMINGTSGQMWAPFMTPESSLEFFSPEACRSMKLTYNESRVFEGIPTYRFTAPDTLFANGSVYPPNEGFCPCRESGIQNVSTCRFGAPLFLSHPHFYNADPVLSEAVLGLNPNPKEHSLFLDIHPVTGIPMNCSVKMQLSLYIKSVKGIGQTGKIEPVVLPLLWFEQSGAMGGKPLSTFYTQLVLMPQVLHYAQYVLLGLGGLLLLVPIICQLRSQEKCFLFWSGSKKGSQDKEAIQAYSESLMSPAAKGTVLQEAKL

outcome, inactive:
Cc1sc(NC(=O)CN2CCOCC2)nc1-c1ccc2c(c1)CCN2S(=O)(=O)c1ccccc1
Cc1c(C(=O)OCC2CCCO2)[nH]c2c1C(=O)CC(c1ccco1)C2 (stereo not drawn)
CCn1nc(C)c(CN2CCc3c([nH]c4ccccc34)C2c2ccc(F)c(OC)c2)c1C (stereo not drawn)
COc1cccc2c1cc1c(=O)n(CC(=O)N3CCN(c4cccc(C)c4C)CC3)nc(C)n12
Cc1cc(=O)oc2cc(OCC(=O)N3CCN(C(=O)C4COc5ccccc5O4)CC3)c(Cl)cc12 (stereo not drawn)
CC(C)[C@H](NC(=O)c1ccco1)C(=O)OCC(=O)c1ccc2c(c1)NC(=O)CO2
COc1ccc(NC(=O)N2CCN(c3nc(-c4cccc(OC)c4)cs3)CC2)cc1
COc1ccc(C2/C=C\CN(S(=O)(=O)c3ccc(C)cc3)CC(=O)N2Cc2cccc(F)c2)cc1 (stereo not drawn)
CC(=O)c1cccc(NC(=O)c2ccc3c(c2)CCN3S(=O)(=O)c2ccccc2)c1
Cc1ccc(Sc2nc(-c3ccccc3)nnc2C(F)(F)F)cc1
O=C1[C@@H]2Cc3c([nH]c4ccccc34)C(c3cccc([N+](=O)[O-])c3)N2C(=O)CN1CCCO (stereo partly drawn)
COc1ccc(N(CC(=O)NC2CCCC2)C(=O)Cn2nnc(-c3ccc(C)cc3)n2)cc1
COCCOC(=O)c1[nH]c2c(c1C)C(=O)CC(c1ccco1)C2 (stereo not drawn)
O=C(NC1CCCCC1)C(c1ccc2ncccc2c1)N(Cc1ccco1)C(=O)c1ccc2c(c1)OCCO2 (stereo not drawn)
Cc1cc(N2CCN(C(=O)c3ccco3)CC2)n2ncc(-c3ccccc3)c2n1
CCC(C)C1/C=C\CC(NC(=O)OCC2c3ccccc3-c3ccccc32)CC(=O)N1Cc1ccccc1 (stereo not drawn)
Cc1cc(CN(C)C(=O)C2CCC(=O)N(CCc3cccc(F)c3)C2)on1 (stereo not drawn)
Cc1nn(Cc2ccccc2)c(C)c1NC(=O)c1cc2nc(-c3ccco3)cc(C(F)(F)F)n2n1
Cc1ccc(-c2sc(-c3ccccc3)nc2CC(=O)Nc2ccccc2F)cc1
c1ccc(COn2c(-c3ccccc3)nc3c2CCc2nonc2-3)cc1
CCCCc1nnc(NC(=O)c2ccc(OCc3c(C)noc3C)cc2)s1
CCNc1nc(Cl)nc(-c2cn(-c3ccccc3)c3ccccc23)n1
O=C(NC1CC2CCCC(C1)N2C(=O)N1CCCCC1)C1CCCCC1 (stereo not drawn)
Cc1ccc2c(c1)C(=O)C(=O)N2CC(=O)Nc1ccc(N2CCOCC2)cc1
CC(=O)c1ccc(-c2ccc(C(=O)Nc3nc(C)c(C(C)=O)s3)o2)cc1
CCCOC(=O)c1[nH]c2c(c1C)C(=O)CC(c1cc(OC)c(OC)c(OC)c1)C2 (stereo not drawn)
CC(C)C(C(=O)OCC(=O)c1ccc2c(c1)NC(=O)CO2)N1C(=O)c2ccccc2C1=O (stereo not drawn)
COc1ccccc1CNC(=O)C1CCC(CNC(=O)[C@@H]2Cc3ccccc3CN2)CC1 (stereo partly drawn)
O=C(/C=C/c1ccco1)Nc1cccc(NC(=O)/C=C/c2ccco2)n1
O=C(NC1CC1)c1ccc(CN(c2ccccc2)S(=O)(=O)c2ccccc2)cc1
O=C(NCN1C(=O)C2C3C=CC(C3)C2C1=O)OC1CCCCC1 (stereo not drawn)
CC(C)C(=O)N1CCc2cc(-c3csc(N)n3)ccc21
CC(=O)Nc1ccc(S(=O)(=O)N2CCC(C(=O)NCCC(=O)NCc3ccccc3)CC2)cc1
O=C(Nc1ccccc1F)c1ccc2c(c1)CCN2S(=O)(=O)c1ccccc1
CCCc1cc(-c2[nH]ncc2-c2ccc(C(=O)OCC)o2)c(O)cc1O
CSc1nccc(-c2sc(SC)c(C#N)c2-c2ccccc2)n1
Cc1ccc(NC(=O)CSc2nnc([C@H](C)NC(=O)OC(C)(C)C)o2)c(C)c1
CCC(C)c1ccccc1N1CC(C(=O)N2CCN(S(=O)(=O)c3ccccc3Br)CC2)CC1=O (stereo not drawn)
